Where “and” joins values, the source holds several entries; their conditions need not be identical. Identical values can stand only once. This is part of a sample that, as a whole, favours compounds with a hit. Of some 83,000 tested, about 20% had one in any assay.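 A percent growth of 40 corresponds to 60% growth inhibition; 0 means no net growth; -100 means all cells died. Active threshold: below 10.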 Where a structure was tested more than once in an assay, its records may differ in their call. Calls of active or inactive are those of the source.
How the values were obtained:
Assay in all cases: NCI-60 one-dose screen, 48 h (100 = growth as untreated, 0 = no growth, -100 = all killed)
Conditions in all cases: 10 µM unless noted
HCT-15 colon = tested on: HCT-15 colon
SNB-19 CNS = tested on: SNB-19 CNS
U251 CNS = tested on: U251 CNS
PC-3 prostate = tested on: PC-3 prostate
SK-MEL-5 melanoma = tested on: SK-MEL-5 melanoma
UACC-62 melanoma = tested on: UACC-62 melanoma
LOX IMVI melanoma = tested on: LOX IMVI melanoma
SK-MEL-2 melanoma = tested on: SK-MEL-2 melanoma
EKVX NSCLC = tested on: EKVX NSCLC
SN12C renal = tested on: SN12C renal
UO-31 renal = tested on: UO-31 renal
TK-10 renal = tested on: TK-10 renal
ACHN renal = tested on: ACHN renal
CAKI-1 renal = tested on: CAKI-1 renal
A498 renal = tested on: A498 renal
CCRF-CEM leukemia = tested on: CCRF-CEM leukemia
SNB-75 CNS = tested on: SNB-75 CNS
MOLT-4 leukemia = tested on: MOLT-4 leukemia
SK-MEL-28 melanoma = tested on: SK-MEL-28 melanoma
HT29 colon = tested on: HT29 colon

SMILES | growth (HCT-15 colon) | growth (SNB-19 CNS) | growth (U251 CNS) | growth (PC-3 prostate) | growth (SK-MEL-5 melanoma) | growth (UACC-62 melanoma) | growth (LOX IMVI melanoma) | growth (SK-MEL-2 melanoma) | growth (EKVX NSCLC) | growth (SN12C renal) | growth (UO-31 renal) | growth (TK-10 renal) | growth (ACHN renal) | growth (CAKI-1 renal) | growth (A498 renal) | growth (CCRF-CEM leukemia) | growth (SNB-75 CNS) | growth (MOLT-4 leukemia) | growth (SK-MEL-28 melanoma) | growth (HT29 colon)
OC1CCC(Oc2cccc3cnc(Nc4ccc5nc[nH]c5c4)nc23)CC1 (stereo not drawn) | 5.3% (active) and 81% (inactive) | 9.42% (active) and 41.1% (inactive) | 3.2% (active) and 27.7% (inactive) | 3.19% (active) and 35.5% (inactive) | -6.41% (active) and 47.6% (inactive) | -4.06% (active) and 46.2% (inactive) | 6.32% (active) and 39.2% (inactive) | -33.7% (active) and 84.8% (inactive) | -33.9% (active) and 52.7% (inactive) | 10.2% (inactive) and 38.4% (inactive) | 8.29% (active) and 49.1% (inactive) | 6.96% (active) and 46.2% (inactive) | 12.8% (inactive) and 41.9% (inactive) | 13.5% (inactive) and 62.8% (inactive) | -32.6% (active) and 43.1% (inactive) | -14.6% (active) and 15.4% (inactive) |  |  |  | 
CCOC(=O)Nc1nc2ccccc2[nH]1 | 102% (inactive) and 17.9% (inactive) | 99.9% (inactive) and 31.5% (inactive) | 96.1% (inactive) and 26.2% (inactive) | 98.7% (inactive) and 48% (inactive) | 113% (inactive) and 19.3% (inactive) | 102% (inactive) and 30.8% (inactive) | 99.8% (inactive) and 43.8% (inactive) | 110% (inactive) and 51% (inactive) | 95.6% (inactive) and 68.4% (inactive) | 95.1% (inactive) and 34.9% (inactive) | 94.5% (inactive) and 51.5% (inactive) |  | 103% (inactive) and 52.6% (inactive) | 93.6% (inactive) and 40.7% (inactive) | 117% (inactive) and 42.3% (inactive) | 98.9% (inactive) and 27.8% (inactive) | 102% (inactive) and 23.3% (inactive) | 120% (inactive) and 16.7% (inactive) |  | 
COC(=O)C(C(=O)C(=O)NC1Nc2ccc(C)cc2S1)c1nc2ccc(Cl)cc2[nH]c1=O (stereo not drawn) |  |  |  |  |  | 77.4% [100 µM] (inactive) and 58.3% [100 µM] (inactive) |  |  |  |  |  |  |  |  |  |  |  |  |  | 
Cc1ccc(NC(=O)/C(Cc2cc(=O)oc3cc(O)ccc23)=N\NC(C)(C)C)cc1C |  |  |  |  |  | 87.9% [100 µM] (inactive) and 92.2% [100 µM] (inactive) |  |  |  |  |  | 103% [100 µM] (inactive) and 101% [100 µM] (inactive) |  |  |  |  |  |  |  | 
CC1(c2ccc3ccccc3c2)CCC(=O)O1 (stereo not drawn) | 107% (inactive) | 106% (inactive) | 99.9% (inactive) | 97.9% (inactive) | 105% (inactive) |  | 93.1% (inactive) | 86.6% (inactive) | 111% (inactive) | 102% (inactive) | 81.1% (inactive) | 93.5% (inactive) | 101% (inactive) | 100% (inactive) | 113% (inactive) | 105% (inactive) |  | 95.2% (inactive) | 102% (inactive) | 
COc1ccc(NC(=S)Nc2ccccn2)cc1 | 98.6% (inactive) | 98.9% (inactive) | 93.6% (inactive) | 97.2% (inactive) | 98.9% (inactive) | 103% (inactive) | 89.8% (inactive) | 94.6% (inactive) | 96.5% (inactive) | 100% (inactive) | 93.7% (inactive) | 102% (inactive) | 97.7% (inactive) | 89.3% (inactive) | 83% (inactive) | 90.8% (inactive) |  | 91% (inactive) | 110% (inactive) | 
C=C(CCC(C(=O)O)C1CCC2(C)C3=C(CCC12C)C1(C)CCC(O)C(C)(C)C1CC3)C(C)C (stereo not drawn) |  |  |  |  |  | -50.9% [100 µM] (active) and -100% [100 µM] (active) |  |  |  |  |  |  |  |  |  |  |  |  |  | 
O=C(Nc1cccc(-n2ccc3c(NC(=O)c4ccccc4)nccc32)c1)c1ccc(Cl)c(C(F)(F)F)c1 | -15.1% (active) and 34.3% (inactive) | 13.8% (inactive) and 55.4% (inactive) | 43.4% (inactive) | -30.6% (active) and 51.1% (inactive) | -92.4% (active) and 57.4% (inactive) | 5.48% (active) and 54.1% (inactive) | -80.3% (active) and 18.4% (inactive) |  | 38% (inactive) and 87.3% (inactive) | -40% (active) and 64.5% (inactive) | 7.05% (active) and 75.7% (inactive) | 93.1% (inactive) | 13% (inactive) and 53.5% (inactive) | -66.7% (active) and 42.8% (inactive) | 15.3% (inactive) and 75.5% (inactive) |  | 16% (inactive) and 84.4% (inactive) | -4.82% (active) and 10.3% (inactive) | -38.9% (active) and 79.8% (inactive) | 
CN1CCN(c2ccc3nc(-c4c(N)c5c(F)cccc5[nH]c4=O)[nH]c3c2)CC1 | 30.7% (inactive) and 18.7% (inactive) | 53.9% (inactive) and 61.5% (inactive) | 34.9% (inactive) and 33.5% (inactive) | 27.2% (inactive) and 38.4% (inactive) | 11.2% (inactive) and 36.3% (inactive) | 46.5% (inactive) and 41% (inactive) | -66.4% (active) and 16.4% (inactive) | 45.5% (inactive) | -82.3% (active) and 54.7% (inactive) | 26.3% (inactive) and 27.6% (inactive) | 7.59% (active) and 16% (inactive) |  | 17.8% (inactive) and 18% (inactive) | 14% (inactive) and 20.4% (inactive) |  | 6.23% (active) and 10.7% (inactive) |  | -8.41% (active) and 1.37% (active) | -5.34% (active) | 
N=C1N=C(N)CS1 |  | 104% (inactive) |  | 101% (inactive) | 98.4% (inactive) | 100% (inactive) | 107% (inactive) | 116% (inactive) |  | 99.9% (inactive) | 93.2% (inactive) | 131% (inactive) | 116% (inactive) | 96.5% (inactive) | 90.7% (inactive) | 104% (inactive) |  | 99.1% (inactive) | 109% (inactive) | 105% (inactive)
COc1ccc2c(C)cc(N/N=C/c3ccc(C)s3)nc2c1 |  |  |  |  |  | -86.5% [100 µM] (active) and -100% [100 µM] (active) |  |  |  |  |  |  |  |  |  |  |  |  |  | 
Nc1ccc2ccc(N)cc2c1 | 74.4% (inactive) | 96.1% (inactive) |  | 60.3% (inactive) | 83% (inactive) | 80.7% (inactive) | 65.1% (inactive) | 68.4% (inactive) |  | 88.5% (inactive) | 59.4% (inactive) | 117% (inactive) | 84.8% (inactive) | 75.7% (inactive) |  |  | 91.3% (inactive) |  | 92.1% (inactive) | 
CCOC(=O)Nc1ccc2c(c1)/C(=N\NC(N)=S)c1ccccc1-2 | 22.1% (inactive) and 38.2% (inactive) | 78.4% (inactive) and 75.3% (inactive) |  | 42.5% (inactive) and 90.9% (inactive) | 38.1% (inactive) and 44.2% (inactive) | 37.3% (inactive) and 51.3% (inactive) | 54.4% (inactive) and 58.4% (inactive) | 70.1% (inactive) and 93.2% (inactive) | 68.3% (inactive) and 70.8% (inactive) |  | 68% (inactive) and 82.5% (inactive) | 82.2% (inactive) and 107% (inactive) | 56.8% (inactive) and 68.7% (inactive) | 43% (inactive) and 73.4% (inactive) | 46.6% (inactive) and 65.5% (inactive) | 19.9% (inactive) and 27.8% (inactive) |  | 46% (inactive) and 41.8% (inactive) |  | 
N#Cc1nc(C(F)(F)F)oc1N |  |  |  |  |  | 57.6% [100 µM] (inactive) and 93.3% [100 µM] (inactive) |  |  |  |  |  |  |  |  |  |  |  |  |  | 
COc1ccc(OC)c(N(CN2C(=O)CCC2C(=O)O)C(C)=O)c1 (stereo not drawn) |  |  |  |  |  | 80.4% [100 µM] (inactive) and 103% [100 µM] (inactive) |  |  |  |  |  |  |  |  |  |  |  |  |  | 

Source: PubChem BioAssay (NCI)
